The values that follow come from PubChem BioAssay (NCATS).

Inconclusive results are not listed. The source made the active and inactive calls. Unless noted, the call rests on the fitted dose curve; in most records, active means well fitted curve in the direction sought with a large enough effect; inconclusive means small, poorly fitted or top-dose-only effect, or another doubt; inactive means no such curve, though single readings can be large; an effect the other way counts as inactive or inconclusive.

Assay [1] is described as follows: AP1 Signaling Pathway (AID 357; active means well fitted curve in either direction with a large enough effect, not every such curve was filed as active;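 further: ME-180 reporter cells stimulated with EGF at its EC50 level; on the % scale 0 is the no-effect control and ±100 the full control effect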). To be noted: ME-180 AP-1-bla reporter, EGF-induced, beta-lactamase ratio, 5 h; at 17.2 µM (top of the series). Put shortly:
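Cells are seeded overnight, exposed to compound titrations and an EC50 level of EGF for 5 hours at 37 °C, then loaded with CCF4 dye for 2.5 hours. Beta-lactamase activity under the AP-1 element is read as a blue/green ratio.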

The nature of assay [2]: Stat Signaling Pathway (AID 446; active means well fitted curve in either direction with a large enough effect, not every such curve was filed as active;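 further: ME-180 cervical cancer cells given 40 pM IL-6 alongside compound; SIE-controlled beta-lactamase reporter measured as 460/530 nm FRET emission ratio; on the % scale 0 is the no-effect control and ±100 the full control effect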). To be noted: ME-180 (cervical carcinoma) SIE beta-lactamase reporter, IL-6 stimulated, 5 h; at 17.2 µM (top of the series). Put shortly: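 FRET read-out (405 nm excitation, 460/530 nm emission) of a beta-lactamase reporter under a STAT-inducible element in ME-180 cervical carcinoma cells. Cells with compound receive 40 pM IL-6 for 5 h. Values are normalised to AC90 stimulation and AC90 JAK-inhibitor controls.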

For assay [3], the target named is Glucocorticoid receptor (Homo sapiens) (UniProt P04150). Nature of the assay: GR-GFP Redistribution (AID 450;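 active means compounds whose dose series gives a full or clear partial fitted curve of increased nuclear translocation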; further: potency means the concentration at half of the fitted maximal effect). To be noted: U2OS GR-GFP nuclear translocation, laser cytometry, 2 h.
Sequence of Glucocorticoid receptor (Homo sapiens) (P04150 whole entry, looked up, the tested form may be a part): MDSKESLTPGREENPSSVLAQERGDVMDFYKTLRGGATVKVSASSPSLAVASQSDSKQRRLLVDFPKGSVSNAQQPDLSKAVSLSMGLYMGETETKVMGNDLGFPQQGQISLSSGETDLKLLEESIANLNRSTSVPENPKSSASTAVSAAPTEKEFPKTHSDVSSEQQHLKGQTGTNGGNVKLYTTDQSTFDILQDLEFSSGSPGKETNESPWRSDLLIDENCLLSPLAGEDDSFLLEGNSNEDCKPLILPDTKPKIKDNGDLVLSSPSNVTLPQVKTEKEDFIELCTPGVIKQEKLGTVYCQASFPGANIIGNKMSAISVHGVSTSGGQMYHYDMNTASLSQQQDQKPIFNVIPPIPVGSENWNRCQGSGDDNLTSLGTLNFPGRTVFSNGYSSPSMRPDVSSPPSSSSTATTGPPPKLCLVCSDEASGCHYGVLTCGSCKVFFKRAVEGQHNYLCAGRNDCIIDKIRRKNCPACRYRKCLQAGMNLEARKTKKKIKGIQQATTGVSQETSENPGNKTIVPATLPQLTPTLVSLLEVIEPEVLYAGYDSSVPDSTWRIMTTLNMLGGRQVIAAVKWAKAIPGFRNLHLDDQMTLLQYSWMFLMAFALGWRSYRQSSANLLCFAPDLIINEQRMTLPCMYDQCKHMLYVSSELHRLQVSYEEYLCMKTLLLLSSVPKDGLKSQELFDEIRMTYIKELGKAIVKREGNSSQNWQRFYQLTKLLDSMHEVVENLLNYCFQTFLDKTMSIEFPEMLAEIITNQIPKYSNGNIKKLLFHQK
Assay [4] shares this target. Nature of the assay: GR-EFC Redistribution (AID 451; calls by dose curve; further: potency means the concentration at half of the fitted maximal effect). To be noted: CHO-K1 GR-EFC translocation, beta-gal luminescence, 2 h. Put shortly: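 CHO-K1 cells stably expressing nuclear-localized β-gal enzyme acceptor and GR fused C-terminally to the enzyme donor fragment; ligand-driven nuclear translocation restores β-gal by complementation. Compounds titrated up to 46 uM final, 2 h at 37 °C; luminescence read.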

For assay [5], the target named is Mitogen-activated protein kinase 10 (Mus musculus) (UniProt Q61831). As to the kind of experiment: JNK3 AlphaScreen Assay (AID 530; active means well fitted curve in either direction with a large enough effect, not every such curve was filed as active;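 further: kinase came from lysate of stimulated human HepG2 cells; signal reports phosphorylation of biotinylated GST-cJun 1-79 at Ser73 with 10 µM ATP; on the % scale 0 is the no-effect control and ±100 the full control effect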). Put shortly: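 Biotinylated GST-cJun(1-79) served as substrate for JNK3 in HepG2 lysates stimulated with IL-1beta and TNF-alpha. ATP was 10 uM final, pH 7.6. Ser73 phosphorylation was quantified by AlphaScreen (680 nm excitation).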

Assay [6] concerns the target 3',5'-cyclic-AMP phosphodiesterase 4B (Homo sapiens) (UniProt Q07343). Nature of the assay: qHTS Assay for Inhibitors of PDE-IV (AID 607; active means well fitted activation curve with a large enough effect in the main read-out, with a control signal flat, not every such curve was filed as active; further: % of control where 0% means no effect). Put shortly: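 Cell-based read-out of cAMP via a modified cyclic nucleotide-gated channel and membrane potential dye (535/590 nm) in HEK293 cells expressing PDE4 endogenously. Compounds tested up to 22.9 uM final; 100 uM RO 20-1724 reference.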

Assay [7] is described as follows: qHTS Assay for Lipid Storage Modulators (AID 1519; calls by dose curve). To be noted: Drosophila S3 cells, BODIPY lipid droplet/cell ratio, laser cytometry, cells loaded with oleic acid. Put shortly:
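Cells seeded at 5,000 per well were treated with compounds over a concentration series and loaded with oleic acid (400 uM, as added). Lipid droplet fluorescence (488 nm excitation, 500-530 nm channel) was read by laser-scanning cytometry and normalized to 20 uM Triacsin C.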
Background: qHTS replaces the single test concentration by a dilution series.

In a further assay the target is Furin (Homo sapiens) (UniProt P09958). Nature of the assay: Furin counterscreen qHTS for Zika virus inhibitors (AID 1347149). Further: nearly all actives have a fitted effect of over 70% in size. Further: potency means the concentration at half of the fitted maximal effect.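 On activity change, negative = inhibition: purified recombinant full-length human furin enzyme at 5 nM; fluorescence gain from furin cutting a BOC-RVRR-AMC peptide substrate over 15 min; top concentration of the series differs between compounds; plate controls were no-inhibitor control for no effect and no-enzyme control for full effect.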 Put shortly: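 Counterscreen measures cleavage of 2 microM BOC-RVRR-AMC, below its ~15 microM Km, by 5 nM full-length human furin at pH 7.0 after a 15-min compound preincubation. Inhibition derives from the 15-min fluorescence increase at 37C.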
Sequence of Furin (Homo sapiens) (P09958 whole entry, looked up): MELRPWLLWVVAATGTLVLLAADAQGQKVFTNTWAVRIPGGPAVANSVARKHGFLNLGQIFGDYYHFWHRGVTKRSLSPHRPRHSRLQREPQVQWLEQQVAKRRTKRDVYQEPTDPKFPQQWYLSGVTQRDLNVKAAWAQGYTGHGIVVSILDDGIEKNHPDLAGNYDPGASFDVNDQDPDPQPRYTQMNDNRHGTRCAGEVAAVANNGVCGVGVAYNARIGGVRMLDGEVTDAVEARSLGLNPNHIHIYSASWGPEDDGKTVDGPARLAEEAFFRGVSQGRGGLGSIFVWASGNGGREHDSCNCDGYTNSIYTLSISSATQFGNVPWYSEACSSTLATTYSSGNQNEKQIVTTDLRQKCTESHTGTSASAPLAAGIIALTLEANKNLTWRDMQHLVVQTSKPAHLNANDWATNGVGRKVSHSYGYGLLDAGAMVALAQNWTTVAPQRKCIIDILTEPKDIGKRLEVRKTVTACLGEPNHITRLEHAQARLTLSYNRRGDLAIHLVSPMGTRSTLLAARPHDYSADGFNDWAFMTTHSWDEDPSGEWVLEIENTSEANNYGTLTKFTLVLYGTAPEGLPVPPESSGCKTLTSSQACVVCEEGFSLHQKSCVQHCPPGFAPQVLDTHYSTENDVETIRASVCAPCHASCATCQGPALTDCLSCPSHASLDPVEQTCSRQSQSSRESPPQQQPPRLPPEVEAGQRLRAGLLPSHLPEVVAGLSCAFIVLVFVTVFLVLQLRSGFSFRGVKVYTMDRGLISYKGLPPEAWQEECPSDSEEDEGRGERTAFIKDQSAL
A general note: A counterscreen serves to expose hits that act by an unwanted route or on another target.

Assay [8] is described as follows: Vero cells viability qHTS for Zika virus inhibitors (AID 1347167). Further: on the % scale 0 is the no-effect control and ±100 the full control effect. Put shortly: (§1)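 To flag cytotoxic protease inhibitors, viability is measured by ATP-dependent luminescence (CellTiter Glo) after cells attached overnight receive compound for 24 to 48 hours in DMEM with 4% FBS.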
Assay [9] in a line: HepG2 cells viability qHTS for Zika virus inhibitors (AID 1347168). Further: on the % scale 0 is the no-effect control and ±100 the full control effect. Put shortly: as §1
Assay [10] can be described thus: Tertiary RLuc qRT-PCR qHTS assay for Zika virus inhibitors (AID 1347169). Further: nearly all actives have a fitted effect of over 55% in size. Further: potency means the concentration at half of the fitted maximal effect. Put shortly: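 Vero cells (1,000/well) infected with recombinant ZIKV-RLuc (Cambodian) at MOI 1-2 after compound addition, 48-72 hrs at 37 degrees C. Live-cell Renilla luciferase substrate added; luminescence read after 1-1.5 hrs.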
A short description of assay [11]: ZIKV-mCherry secondary qHTS for Zika virus inhibitors (AID 1347158). Further: top concentration of the series differs between compounds. Put shortly: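 Read-out is percent infection: mCherry-positive Vero cells (nuclear-proximal intensity >450 RFU, 3 SD above negative controls) counted by high-content imaging of Hoechst-stained, PFA-fixed wells after 48-72 h with ZIKV-mCherry at MOI 1 and compound.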
The target in assay [12] is Cytochrome P450 3A4 (Homo sapiens) (UniProt P08684). As to the kind of experiment: qHTS Assay for Inhibitors and Substrates of Cytochrome P450 3A4 (AID 884). Further: on the % scale 0 is the no-effect control and ±100 the full control effect; nearly all actives have a fitted effect of over 50% in size. Put shortly: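 Luminescent readout of luciferin produced by CYP3A4 (20 nM) dealkylation of Luciferin-PPXE, 25 uM (its KM). NADPH-driven reaction ran 60 min at RT after 10 min compound preincubation; data scaled to 57 uM ketoconazole as 100% inhibition.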
Sequence of Cytochrome P450 3A4 (Homo sapiens) (P08684 whole entry, looked up): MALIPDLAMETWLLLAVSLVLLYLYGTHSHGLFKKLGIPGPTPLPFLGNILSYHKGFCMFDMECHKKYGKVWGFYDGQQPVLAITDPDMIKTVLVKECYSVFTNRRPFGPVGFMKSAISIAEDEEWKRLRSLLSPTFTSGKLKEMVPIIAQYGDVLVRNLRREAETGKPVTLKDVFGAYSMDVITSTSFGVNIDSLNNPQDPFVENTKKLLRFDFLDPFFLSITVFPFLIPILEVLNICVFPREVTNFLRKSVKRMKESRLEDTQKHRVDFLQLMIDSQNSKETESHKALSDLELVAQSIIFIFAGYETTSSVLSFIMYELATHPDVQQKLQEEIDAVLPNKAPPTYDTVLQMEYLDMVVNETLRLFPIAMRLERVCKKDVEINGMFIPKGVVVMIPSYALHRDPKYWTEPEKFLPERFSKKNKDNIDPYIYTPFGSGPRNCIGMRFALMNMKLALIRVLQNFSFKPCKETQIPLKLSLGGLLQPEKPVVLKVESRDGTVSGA

Assay [13] can be described thus: Confirmation and Secondary Assay for Modulators of Hemoglobin Beta Chain Splicing at IVS2 654 locus (AID 910).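 Further: per-well total GFP intensity by laser scanning cytometry after 2-day treatment; % of control where 0% means no effect.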 Put shortly: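 HeLa cells stably carrying EGFP interrupted by mutant beta-globin IVS2-654 intron (CMV-driven) were treated with compound for 2 days at 37C; corrected splicing was scored as total peak GFP intensity per well (488 nm excitation, 500-520 nm emission).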

Assay [14] in a line: Confirmation and Secondary Assay for Modulators of Hemoglobin Beta Chain Splicing at IVS2 705 locus (AID 930).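 Further: HeLa cells stably expressing the EGFP-705 splicing reporter; GFP fluorescence per well restored by corrected splicing of the IVS2-705 intron in EGFP; % of control where 0% means no effect.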 Put shortly: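 Per-well GFP, captured at 1 x 8 µm resolution with 488 nm excitation, served as the read-out for HeLa EGFP-705 cells incubated 2 days with test compound versus DMSO.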
The target in assay [15] is Ubiquitin carboxyl-terminal hydrolase 1 (Homo sapiens) (UniProt O94782). Nature of the assay: Inhibitors of USP1/UAF1: Pilot qHTS (AID 504865).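 Further: rhodamine fluorescence freed from ubiquitin-rhodamine substrate followed over time; top concentration of the series differs between compounds; on the % scale 0 is the no-effect control and ±100 the full control effect; nearly all actives have a fitted effect of over 35% in size.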 Put shortly: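 USP1/UAF1 complex at 1 nM preincubated 15 min at room temperature with compound, then Ub-Rho substrate added at 150 nM final. Fluorescence (480/540 nm) read kinetically in 50 mM HEPES pH 7.8, 0.5 mM EDTA, 1 mM TCEP, 0.1 mg/ml BSA, 0.01% Tween-20.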
Sequence of Ubiquitin carboxyl-terminal hydrolase 1 (Homo sapiens) (O94782 whole entry, looked up): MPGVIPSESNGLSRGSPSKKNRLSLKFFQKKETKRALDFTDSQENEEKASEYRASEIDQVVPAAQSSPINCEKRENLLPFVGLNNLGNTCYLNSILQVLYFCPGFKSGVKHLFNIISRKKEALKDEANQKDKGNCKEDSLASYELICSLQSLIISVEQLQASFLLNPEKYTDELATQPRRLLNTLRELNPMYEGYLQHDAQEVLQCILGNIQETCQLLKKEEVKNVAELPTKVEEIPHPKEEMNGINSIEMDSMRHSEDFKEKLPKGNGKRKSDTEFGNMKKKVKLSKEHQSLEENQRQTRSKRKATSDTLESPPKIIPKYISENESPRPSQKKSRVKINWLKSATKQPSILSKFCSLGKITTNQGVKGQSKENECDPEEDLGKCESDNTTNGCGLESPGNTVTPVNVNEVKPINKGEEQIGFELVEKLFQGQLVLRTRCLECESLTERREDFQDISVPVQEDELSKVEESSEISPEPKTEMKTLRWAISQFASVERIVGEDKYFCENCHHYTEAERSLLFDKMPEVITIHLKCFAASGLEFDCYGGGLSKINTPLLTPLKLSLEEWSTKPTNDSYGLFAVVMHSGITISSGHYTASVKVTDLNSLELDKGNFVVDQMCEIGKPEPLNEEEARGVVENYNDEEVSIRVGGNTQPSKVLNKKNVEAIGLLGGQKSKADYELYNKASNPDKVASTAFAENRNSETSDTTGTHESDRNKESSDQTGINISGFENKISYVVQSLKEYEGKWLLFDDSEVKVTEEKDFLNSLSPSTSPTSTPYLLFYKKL

Assay [16] in a line: Confirmatory screen GU Rhodamine qHTS for Zika virus inhibitors qHTS (AID 1347157).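 Further: plate controls were no-inhibitor wells for no effect and no-enzyme wells for full effect; nearly all actives have a fitted effect of over 70% in size.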 Put shortly: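 Percent inhibition derives from the 15-min fluorescence change (ex 480, em 540 nm), normalized to no-enzyme and no-inhibitor wells. Reactions contained 25 nM NS2B-NS3 complex and 1.5 microM substrate in 10 mM Tris-HCl pH 8.0.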
The mark [17] stands for this setting: measured here: cell count channel max response.
Where [18] appears, read: measured here: lipid channel max response.

Sequence of 3',5'-cyclic-AMP phosphodiesterase 4B (Homo sapiens) (Q07343 whole entry, looked up): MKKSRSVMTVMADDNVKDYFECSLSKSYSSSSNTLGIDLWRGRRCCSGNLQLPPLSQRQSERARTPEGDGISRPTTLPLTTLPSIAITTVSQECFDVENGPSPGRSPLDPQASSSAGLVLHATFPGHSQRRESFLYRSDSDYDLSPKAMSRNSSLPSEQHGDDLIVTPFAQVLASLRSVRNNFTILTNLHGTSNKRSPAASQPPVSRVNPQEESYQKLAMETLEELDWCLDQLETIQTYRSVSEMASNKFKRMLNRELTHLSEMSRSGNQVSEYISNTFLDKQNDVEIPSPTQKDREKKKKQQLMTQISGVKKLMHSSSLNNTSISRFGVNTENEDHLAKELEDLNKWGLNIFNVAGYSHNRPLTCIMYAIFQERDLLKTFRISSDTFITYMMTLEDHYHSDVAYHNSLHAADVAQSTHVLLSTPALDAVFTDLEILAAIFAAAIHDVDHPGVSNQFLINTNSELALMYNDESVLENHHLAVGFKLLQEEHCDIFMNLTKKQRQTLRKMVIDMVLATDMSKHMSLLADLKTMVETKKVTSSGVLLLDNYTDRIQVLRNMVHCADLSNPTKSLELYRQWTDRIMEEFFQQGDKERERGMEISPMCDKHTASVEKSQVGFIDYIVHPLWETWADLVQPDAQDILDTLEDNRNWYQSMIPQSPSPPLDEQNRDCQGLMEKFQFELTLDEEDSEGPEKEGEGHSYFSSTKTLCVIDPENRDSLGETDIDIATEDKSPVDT

On to `CC[C@@H]1O[C@]2(C=C[C@@H]1C)C[C@H]1C[C@H](CC=C(C)[C@@H](O[C@@H]3C[C@H](OC)[C@H](O[C@@H]4C[C@H](OC)[C@H](O)[C@H](C)O4)[C@H](C)O3)[C@@H](C)C=CC=C3CO[C@@H]4[C@@H](O)C(C)=C[C@@H](C(=O)O1)[C@]34O)O2`, for which the activity change, negative = inhibition in assay [1] is 6.2% (inactive); in assay [7] (at 25.7 µM (top of the series)) it was -16.6% (inactive). For the same compound, in [2], the activity, negative = inhibition was -5.99% (inactive). The figures for the Potency in assay [3], in [4] and in [10] were > 20.6 µM (inactive), > 20.6 µM (inactive) and 9.97 µM (active), respectively. Further, the Potency result (in [5]; in assay [6]; in the assay with Furin (Homo sapiens); in [8]; in assay [9]) was “inactive” throughout. The max response was -4.3% in [7] (setting [17]) and -18.8% in assay [7] (setting [18]).
For `COc1ccc(C(=O)Nc2ccc(C(=O)OCc3cc(=O)n4nc(C5CC5)sc4n3)cc2)cc1`, the Potency in the assay with Furin (Homo sapiens) was 13.2 µM (active). For the same compound, the Potency entry in assay [10] is “inactive”.
As to `Cc1cccc(C(=O)Nc2ccc(C(=O)OCc3cc(=O)n4nc(C5CC5)sc4n3)cc2)c1`, the Potency with Furin (Homo sapiens) was 26.4 µM (active). In addition, the Potency entry in assay [11] and in assay [10] was “inactive” throughout.
As for `O=C(O)Cc1cc(I)c(Oc2cc(I)c(O)c(I)c2)c(I)c1`, the Potency entry (in [12]; in assay [15]; with Furin (Homo sapiens); in [16]; in assay [10]) was “inactive” each time. In addition, the call in [13] and in [14] was inactive. The activity change, negative = inhibition in [7] (at 57.5 µM (top of the series)) is 3.04% (inactive). Moreover, the figures for the max response in assay [7] (setting [17]) and in assay [7] (setting [18]) were 12.2% and 14.7%, respectively.
